Experimental data as given in the supplement of paper PMC13380429.

Tested on: Vero E6 infected with SARS-CoV-2
Assay: inhibition of SARS-CoV-2 cytopathic effect; higher = more antiviral protection, active = above 15
Conditions: 48 h

Measured: inhibition of SARS-CoV-2 cytopathic effect

Cc1cccn2c(=O)c(-c3nnn[nH]3)cnc12 [pemirolast]
inactive: 1 nM -0.01% | 8.33 nM 0.57% | 100 nM 0.12% | 833.33 nM 3.15% | 10000 nM -1.12%

COc1cccc(-c2cc(F)ccc2[C@H]2Cc3nc(N)nc(C)c3C(=O)N2)n1
inactive: 1 nM -0.35% | 8.33 nM 0.26% | 100 nM -1.38% | 833.33 nM -0.51% | 10000 nM -10.9%

O=NO [sodium-nitrite]
inactive: 1 nM 1.28% | 8.33 nM -0.03% | 100 nM 3.46% | 833.33 nM 3.43% | 10000 nM 0.91%

CCCCC1(COC(=O)CCC(=O)O)C(=O)N(c2ccccc2)N(c2ccccc2)C1=O [suxibuzone]
inactive: 1 nM -0.21% | 8.33 nM -4.18% | 100 nM -2.21% | 833.33 nM -3.64% | 10000 nM 0.42%

COc1cc2ncnc(Nc3cccc(Cl)c3)c2cc1OC [tyrphostin-AG-1478]
active: 10000 nM 17.9%
inactive: 1 nM -0.71% | 8.33 nM -1% | 100 nM -7.3% | 833.33 nM -11.1%
